# Experimental data as given in PubChem BioAssay (NCATS).
# A number with no mark means an inactive call. Activity calls are given as the source filed them. The call rests on the fitted dose curve; in most records, active means well fitted inhibition curve with a large enough effect; inconclusive means small, poorly fitted or top-dose-only effect; inactive means no such curve, though single readings can be large or run the other way.
# Test: qHTS assay for measurement of the activity of small molecule inhibitors on Zika virus induced Caspase-3 activity in human astrocytoma cells (AID 1224859);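 on activity change, negative = inhibition: plate controls were ZIKV-infected untreated cells for no effect and uninfected cells for full effect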
# Conditions: SNB-19 ZIKV-induced caspase-3/7, luminescence, 6 h; series mostly up to 45.7 µM; activity change, negative = inhibition: at the top concentration
# Outline: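 Percent inhibition of virus-induced caspase-3/7 signal is calculated against uninfected and ZIKV-infected control cells. Cells are SNB-19, infected at 2 FFU/cell for 6 h after 1 h compound exposure.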
# Potency means the concentration at half of the fitted maximal effect.
Structure (SMILES),"activity change, negative = inhibition",Potency
CCCCCCCCCCCCCCCC(=O)NCC(COP(=O)([O-])OCC[N+](C)(C)C)OCC (stereo unspecified),84.3%,
O=C(/C=C/c1ccc(O)c(O)c1)OCCc1ccccc1,3.14%,
O=C(O)[C@@H]1C[C@H](C(=O)O)N1,-9.61%,
O=C1O/C(=C/Br)CCC1c1cccc2ccccc12 (stereo unspecified),22.9%,
COc1cc(SC)ccc1C(=O)N1CCC(Cc2ccccc2)CC1,-19.4%,
Nc1nc(Cl)nc2c1ncn2[C@@H]1O[C@H](CO)[C@@H](O)[C@H]1O,3.86%,
O=C(O)Cc1ccc2c(c1)C(=O)c1ccccc1CO2,-10.8%,
COc1cccc(OC)c1OCCNCC1COc2ccccc2O1 (stereo unspecified),1.58%,
C[N+]1(C)CCC(OC(=O)C(c2ccccc2)c2ccccc2)CC1,-9.18%,
CN(C)C(N)=NCCC[C@H](N)C(=O)O,2.09%,
CCOC(=O)N1CCN(/[N+]([O-])=N/Oc2ccc([N+](=O)[O-])cc2[N+](=O)[O-])CC1,-9.98%,
Oc1ccc(C2CNCc3sccc32)cc1O (stereo unspecified),-4.27%,
C#CCN1C(C)=C(C(=O)OC)C(c2cccc([N+](=O)[O-])c2)C(C(=O)OCC)=C1C (stereo unspecified),0.914%,
O=Nc1ccc2oc(=O)ccc2c1,4.71%,
COc1ccc2c(c1)CCC1C2CC[C@@]2(C)C1CC[C@@H]2NCCCCCCN1C(=O)CCC1=O (stereo partly specified),5.95%,
N.N.N.N.N.N.N.N.N.N.N.N.N.N.O.O.[Ru+4].[Ru+5].[Ru+5],-2.8%,
Cc1ccc(C(=O)O[C@H](C(=O)O)[C@@H](OC(=O)c2ccc(C)cc2)C(=O)O)cc1 (tested in a mixture with another compound),-3.3%,
CC(C)CC(NP(=O)(O)O[C@@H]1O[C@@H](C)[C@H](O)[C@@H](O)[C@H]1O)C(=O)NC(Cc1c[nH]c2ccccc12)C(=O)O (stereo partly specified),-0.572%,

Structure (SMILES),"activity change, negative = inhibition",Potency
CO/N=C(\C(=O)N[C@@H]1C(=O)N2C(C(=O)O)=C(COC(C)=O)CS[C@H]12)c1csc(N)n1,-4.96%,
C[N+]1(C)C2CC(OC(=O)[C@H](CO)c3ccccc3)CC1C1OC12 (stereo partly specified),,inactive
COc1ccnc2c1CCCCC2S(=O)c1nc2ccccc2[nH]1 (stereo unspecified),-1.95%,
O=[N+]([O-])c1ccc2c(c1)S(=O)(=O)C=C2,8.89%,
CCCCCC(O)c1cccc(OCc2ccc3ccccc3n2)c1 (stereo unspecified),-19.2%,
CC12C(=O)OC(=O)C1(C)C1CCC2O1 (stereo unspecified),7.5%,
COC(=O)Nc1nc2ccc(C(=O)C3CC3)cc2[nH]1,13.5%,
Nc1nc(Nc2ccccc2)nc2c1ncn2[C@@H]1O[C@H](CO)[C@@H](O)[C@H]1O,5.65%,
Nc1nc(Cl)nc2c1ncn2[C@@H]1O[C@H](COP(=O)(O)OP(=O)(O)OP(=O)(O)O)[C@@H](O)[C@H]1O,3.31%,
COc1ccccc1N1CCN(CCN(C(=O)c2ccc(I)cc2)c2ccccn2)CC1,5.5%,
COc1ccccc1N1CCN(CCCCNS(=O)(=O)c2cccc3c(N(C)C)cccc23)CC1,13.7%,
NCCCCCCCCCCN,-19.3%,
CNCC[C@H](Oc1ccc(C(F)(F)F)cc1)c1ccccc1,1.17%,
Ic1ccc(N2CCN(Cc3c[nH]c4ncccc34)CC2)cc1,-6.39%,
NC(=S)c1ccc[n+]([C@@H]2O[C@@H](COP(=O)([O-])OP(=O)(O)OC[C@H]3O[C@@H](n4cnc5c(N)ncnc54)[C@H](OP(=O)(O)O)[C@@H]3O)C(O)C2O)c1 (stereo partly specified),1.58%,
CN(C)c1ccc(/C=C2\C(=O)Nc3ccccc32)cc1,,10 µM (active)
COC(=O)c1c(C)[nH]c(C)c1C(=O)c1ccccc1Cc1ccccc1,-2.85%,
c1ccc(-c2ccccn2)nc1,-14.1%,
